The values below come from PubChem BioAssay (Tox21).

Records with an inconclusive call do not appear. Active and inactive are the calls of the source. Calls follow the shape of the dose curve; as a rule, active = well fitted cell-killing curve with a large enough effect in the repeat runs; inconclusive = weak or mixed curves, or effect the other way; inactive = flat fitted curve, though single readings scatter.
% is scaled to controls: 0 for no effect and ±100 for the full control effect; potency is read from the fitted curve at half-maximal effect.

The test can be described thus: qHTS assay to identify small molecule antagonists of the androgen receptor (AR) signaling pathway using the MDA cell line - cell viability counter screen (AID 743041; also: nearly all actives have a fitted effect of over 45% in size). The settings on record: MDA-kb2 viability, CellTiter-Fluor, 16 h, cells co-treated with R1881 androgen agonist; series mostly up to 70.3 µM; viability change, negative = cytotoxic: at the top concentration. The source says:
National Center for Advancing Translational Sciences [NCATS]
NIH Chemical Genomics Center [NCGC]
U.S. Environmental Protection Agency [EPA]
National Institutes of Environmental Health Sciences [NIEHS]
National Toxicology Program [NTP]
U.S. Food and Drug Administration [FDA]
Androgen receptor (AR), a nuclear hormone receptor, plays a critical role in AR-dependent prostate cancer and other androgen related diseases. Endocrine disrupting chemicals (EDCs) and their interactions with steroid hormone receptors like AR may cause disruption of normal endocrine function as well as interfere with metabolic homeostasis, reproduction, developmental and behavioral functions. To identify the compounds that inhibit AR signaling, MDA-kb2 AR-luc cell line (from ATCC, deposited by Wilson et al.) was used to screen the Tox21 10K compound library. MDA-kb2 AR-luc cell line is human breast carcinoma cell line that was stably transfected with a luciferase reporter gene under control of the MMTV promoter containing response elements for both androgen receptor (AR) and glucocorticoid receptor (GR). The cytotoxicity of the Tox21 compound library against the MDA-kb2 AR-luc cell line was tested in parallel by measuring the cell viability using CellTiter-Fluor assay (Promega, Madison, WI) in the same wells.
Tox21 Assay Protocol Summary:
MDA-kb2 AR-luc cells were dispensed at 3,000 cells/4 uL/well of culture medium into white wall/solid-bottom 1536-well plates using a Multidrop Combi (ThermoFisher Scientific, Waltham, MA) dispenser. After the assay plates were incubated at a 37C and 0% CO2 for 5 hr, 23 nL of compounds dissolved in DMSO, positive controls or DMSO only was transferred to the assay plate by a Pintool station (Kalypsys, San Diego, CA), followed by addition of 1 uL of agonist (R1881) in culture medium using a Bioraptr Flying Reagent Dispenser (FRD) workstation (Beckman Coulter, Indianapolis, IN, USA). The plates were incubated at a 37C and 0% CO2 for 16 h. After 15.5 h incubation, 1uL of CellTiter-Fluor reagent (Promega) was added using a Bioraptr FRD to each plate for measuring cytotoxicity. The fluorescence intensity was quantified on a ViewLux plate reader (PerkinElmer, Shelton, CT) following 30 min incubation at 37C and 0% CO2.
A general note: qHTS replaces the single test concentration by a dilution series.
As to `CCC(=O)OCC(=O)[C@@]1(OC(=O)CC)[C@H](C)C[C@H]2[C@H]3[C@H]([C@@H](O)C[C@@]21C)[C@@]1(C)C=CC(=O)C=C1C[C@H]3Cl`, the “viability change, negative = cytotoxic” value is 5.18% [at 32.5 µM] (inactive).

With `NCc1ccccc1CC(=O)N[C@@H]1C(=O)N2C(C(=O)O)=C(CSc3nnnn3CC(=O)O)CS[C@H]12`, the “viability change, negative = cytotoxic” value was 1.99% [at 32.5 µM] (inactive).

`CN1CCC(OC(=O)C(Oc2ccc(Cl)cc2)Oc2ccc(Cl)cc2)CC1`: the “viability change, negative = cytotoxic” value is 1.7% (inactive).

For the compound `Cc1cc(C)c(NC(=O)C[C@H](CC(=O)O)c2cccc3ccccc23)c(C(=O)N2CCC3(CCCC3)CC2)c1`, the “viability change, negative = cytotoxic” value is -1.36% (inactive).

In the case of `C=C1CC[C@@H]2[C@](C)(CO)[C@H](O)CC[C@@]2(C)[C@@H]1C/C=C1/C(=O)OC[C@H]1O`, the “viability change, negative = cytotoxic” value is 2.62% (inactive).

On to `CC(C)C(=O)OCC(=O)[C@@]12O[C@H](C3CCCCC3)O[C@@H]1C[C@H]1[C@@H]3CCC4=CC(=O)C=C[C@]4(C)[C@H]3[C@@H](O)C[C@@]12C`, for which the “viability change, negative = cytotoxic” value is 13.7% (inactive).

Regarding `O=P(O)(O)OC[C@H]1O[C@](O)(COP(=O)(O)O)[C@@H](O)[C@@H]1O`, the “viability change, negative = cytotoxic” value is -0.372% (inactive).

With `COc1ccc(C2NC(=S)N3C(c4ccc(OC)c(OC)c4)NC(=S)N23)cc1OC` (stereo not given), the Potency is 0.15 µM (active).

As to `COc1ccc(-c2noc(CC(=O)O)c2-c2ccc(OC)cc2)cc1`, the “viability change, negative = cytotoxic” value is 5.61% (inactive).

For the compound `CN[C@@H]1[C@@H](O)[C@@H](O[C@@H]2[C@@H](O)[C@H](OC3OC(CN)=CCC3N)[C@@H](N)C[C@H]2N)OC[C@]1(C)O` (stereo not given in full), the “viability change, negative = cytotoxic” value was 15.6% [at 32.5 µM] (inactive).

For the compound `CCNC(=O)[C@@H]1CCCN1C(=O)[C@H](CCCN=C(N)N)NC(=O)[C@H](CC(C)C)NC(=O)[C@@H](Cc1c[nH]c2ccccc12)NC(=O)[C@H](Cc1ccc(O)cc1)NC(=O)[C@H](CO)NC(=O)[C@H](Cc1c[nH]c2ccccc12)NC(=O)[C@H](Cc1cnc[nH]1)NC(=O)[C@@H]1CCC(=O)N1`, the Potency is 11.9 µM (active).

For `CN1[C@@H]2CC[C@H]1CC(OC(c1ccccc1)c1ccccc1)C2` (stereo not given in full), the Potency result is “inactive”.

Consider `c1cnc2cc3c(cc2n1)[C@@H]1CNC[C@H]3C1`, for which the “viability change, negative = cytotoxic” value was -6.16% (inactive).

As to `C#C[C@]1(O)CC[C@H]2[C@@H]3CCC4=C(CCC(=O)C4)[C@H]3CC[C@@]21C`, the “viability change, negative = cytotoxic” value is -0.574% [at 32.5 µM] (inactive).

In the case of `CCCCCCCCCCCC(=O)OC[C@@H](O)C1OC[C@H](O)[C@H]1O` (stereo not given in full), the “viability change, negative = cytotoxic” value is -6.75% (inactive).

For `CCOC(=O)[C@H](CCc1ccccc1)N[C@H]1CCCN2CCC[C@@H](C(=O)O)N2C1=O`, the “viability change, negative = cytotoxic” value is -1.67% (inactive).

With `O=C(Nc1ccc(/C=C/c2ccc(NC(=O)c3cc(S(=O)(=O)O)c4cccnc4c3O)cc2S(=O)(=O)O)c(S(=O)(=O)O)c1)c1cc(S(=O)(=O)O)c2cccnc2c1O`, the “viability change, negative = cytotoxic” value was -0.0345% (inactive).

`O=C(Cc1cccs1)N[C@@H]1C(=O)N2C(C(=O)[O-])=C(C[n+]3ccccc3)CS[C@H]12`: the “viability change, negative = cytotoxic” value was -0.485% (inactive).

As for `O=C(NCCNCC(O)COc1ccc(O)cc1)N1CCOCC1` (stereo not given), the “viability change, negative = cytotoxic” value was 3.9% (inactive).

Take `NC(N)=NCC1COc2ccccc2O1` (stereo not given): the “viability change, negative = cytotoxic” value was 1.55% (inactive).

With `C[C@]12C=CC(=O)C=C1CC[C@@H]1[C@@H]2[C@@H](O)C[C@@]2(C)[C@H]1CC[C@]2(O)C(=O)COC(=O)CCC(=O)O`, the “viability change, negative = cytotoxic” value was 9.36% (inactive).

For `O=C(O)c1ccc(NC(=O)[C@H](Cc2ccc(O)cc2)NC(=O)c2ccccc2)cc1`, the “viability change, negative = cytotoxic” value was 4.49% (inactive).

With `NC[C@@H]1O[C@H](O[C@H]2[C@@H](O)[C@H](O[C@@H]3[C@@H](O)[C@H](N)C[C@H](N)[C@H]3O[C@H]3O[C@H](CO)[C@@H](O)[C@H](O)[C@H]3N)O[C@@H]2CO)[C@H](N)[C@@H](O)[C@@H]1O`, the “viability change, negative = cytotoxic” value is -11% (inactive).

With `CC(C)C[C@H](NC(=O)[C@@H](Cc1c[nH]c2ccccc12)NC(=O)[C@H](Cc1ccc(O)cc1)NC(=O)[C@H](CO)NC(=O)[C@H](Cc1c[nH]c2ccccc12)NC(=O)[C@H](Cc1cnc[nH]1)NC(=O)[C@@H]1CCC(=O)N1)C(=O)N[C@@H](CCCN=C(N)N)C(=O)N1CCC[C@@H]1C(=O)NCC(N)=O`, the “viability change, negative = cytotoxic” value was 1.03% (inactive).

In the case of `CC(C)[C@@H]1CC[C@@H](C)C[C@H]1OC(=O)c1ccccc1O`, the “viability change, negative = cytotoxic” value was 2.94% (inactive).

Turning to `CC1C(=O)CC2C3(C)CCC2(C(C)C(=O)O)C(=O)C13` (stereo not given), the “viability change, negative = cytotoxic” value was 0.606% (inactive).

As to `CCOC(=O)[C@H](CS)NCCN[C@@H](CS)C(=O)OCC`, the “viability change, negative = cytotoxic” value is 4.65% (inactive).

In the case of `CN(C)C=Nc1c(I)cc(I)c(CCC(=O)O)c1I`, the “viability change, negative = cytotoxic” value was 4.8% (inactive).

On to `O=C(Cn1c(=O)sc2ccc(Cl)cc21)N1CCN(CCO)CC1`, for which the “viability change, negative = cytotoxic” value is 4.56% (inactive).

In the case of `CC1(C)S[C@@H]2[C@H](NC(=O)C(N)c3ccccc3)C(=O)N2[C@H]1C(=O)OC1OC(=O)c2ccccc21` (stereo not given in full), the “viability change, negative = cytotoxic” value was 6.81% [at 32.5 µM] (inactive).

Regarding `CCOC(=O)Oc1c(OC)cc(C(=O)O[C@@H]2C[C@@H]3CN4CCc5c([nH]c6cc(OC)ccc56)[C@H]4C[C@@H]3[C@H](C(=O)OC)[C@H]2OC)cc1OC`, the “viability change, negative = cytotoxic” value is 3.41% [at 32.5 µM] (inactive).

With `COCC1=C(C(=O)OC(C)OC(=O)OC(C)C)N2C(=O)[C@@H](NC(=O)/C(=N\OC)c3csc(N)n3)[C@H]2SC1` (stereo not given in full), the Potency entry was “inactive”.

For `CN(CCO)CC(O)Cn1cnc2c1c(=O)n(C)c(=O)n2C` (stereo not given) (tested in a mixture with another compound), the “viability change, negative = cytotoxic” value is -5.62% (inactive).

For the compound `COC1=C(C(=O)O)N2C(=O)[C@@H](NC(=O)[C@H](N)C3=CCC=CC3)[C@H]2SC1`, the “viability change, negative = cytotoxic” value was 0.582% (inactive).

Consider `COc1ccc(CCNCC(O)COc2cccc(C)c2)cc1OC` (stereo not given), for which the “viability change, negative = cytotoxic” value was -11.3% (inactive).

As for `Cc1cc(-n2c(=O)[nH]c(=O)n(C)c2=O)ccc1Oc1ccc(S(=O)(=O)C(F)(F)F)cc1`, the “viability change, negative = cytotoxic” value was -11.5% (inactive).

As for `CC(=O)Nc1ccc(NC(=S)NC(=O)c2ccc(C(C)(C)C)cc2)cc1`, the “viability change, negative = cytotoxic” value was 5.87% (inactive).

Consider `O=C(NOC[C@H](O)CO)c1ccc(F)c(F)c1Nc1ccc(I)cc1F`, for which the “viability change, negative = cytotoxic” value was -2.7% (inactive).

Regarding `CC(=O)O[C@H]1CC[C@@]2(C)C(=CC[C@H]3[C@@H]4CC[C@H](C(C)=O)[C@@]4(C)CC[C@@H]32)C1`, the “viability change, negative = cytotoxic” value is -4.68% (inactive).

Regarding `CC(=O)[C@@]1(O)CC[C@H]2[C@@H]3C=C(Cl)C4=CC(=O)[C@@H]5C[C@@H]5[C@]4(C)[C@H]3CC[C@@]21C`, the “viability change, negative = cytotoxic” value was -9.31% (inactive).
